Drawing on PubChem BioAssay AID687 (PCMD, 2007), this text covers inhibition for 63 compounds.

Among all 33,000 compounds or so, about 95 (0.3%) were called active. For the sample, actives were picked, then their nearest neighbours and some compounds at random. Values without a mark were called inactive.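 Rule for the calls: active = inhibition above 40% in the primary screen; inactive = the rest.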

The target of this assay is Coagulation factor XI (Homo sapiens) (UniProt P03951). Description: human FXIa protease inhibitors, primary screen, biochemical, single compound per well (AID 687).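 Note: 0% = enzyme without compound and 100% = blank wells lacking enzyme.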 The conditions noted are these: purified human FXIa, fluorogenic AMC substrate cleavage; at 10 µM; active compounds read high.
Coagulation factor XI (Homo sapiens), sequence (P03951 19-387 limits assumed): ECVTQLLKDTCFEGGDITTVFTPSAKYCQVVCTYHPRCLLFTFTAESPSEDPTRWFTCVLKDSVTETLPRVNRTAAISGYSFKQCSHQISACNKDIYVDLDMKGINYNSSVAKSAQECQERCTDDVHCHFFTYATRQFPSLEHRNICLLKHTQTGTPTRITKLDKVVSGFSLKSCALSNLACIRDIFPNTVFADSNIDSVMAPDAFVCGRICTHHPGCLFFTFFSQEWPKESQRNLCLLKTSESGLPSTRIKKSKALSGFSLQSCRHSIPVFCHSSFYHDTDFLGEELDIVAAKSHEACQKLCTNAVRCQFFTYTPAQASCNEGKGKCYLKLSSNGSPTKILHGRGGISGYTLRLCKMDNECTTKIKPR
Coagulation factor XI (Homo sapiens), sequence (P03951 388-625 limits assumed): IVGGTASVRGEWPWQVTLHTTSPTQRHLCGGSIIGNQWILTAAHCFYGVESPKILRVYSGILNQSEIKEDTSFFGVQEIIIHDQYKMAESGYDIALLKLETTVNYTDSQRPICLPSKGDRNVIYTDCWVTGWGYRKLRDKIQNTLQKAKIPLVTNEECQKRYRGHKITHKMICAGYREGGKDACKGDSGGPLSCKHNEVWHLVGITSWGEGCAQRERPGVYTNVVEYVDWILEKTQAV
One may read the inhibition as the drop in the measured response relative to a control, in per cent. As to `CC1(C)N=C(c2ccccn2)C(C)(C)N1O`, the inhibition was -1.83%.

`COc1cc(S(=O)(=O)N(Cc2cccs2)C2CC2)ccc1-n1cnnn1`: the inhibition was 6.31%.

As for `Cc1cc(=O)oc(C)c1C(=O)N1CCCCC1`, the inhibition is 32.7%.

For `COc1ccccc1NC(=O)C1CCCN(c2cc(C)nc3ncnn23)C1` (stereo not drawn), the inhibition is -7.53%.

As for `CCOC(=O)c1c(N)sc(C(C)=O)c1C`, the inhibition was 5.4%.

As to `CCn1c(CC(=O)Nc2ccc(C)cc2)nnc1SCC(=O)Nc1nc(C)cs1`, the inhibition is 0.06%.

On to `COc1ccc(-c2cc3nc(C)c(CCC(=O)NC(C)CCc4ccco4)c(C)n3n2)c(OC)c1` (stereo not drawn), for which the inhibition was 0.38%.

`CCOc1ccccc1NC(=O)Nc1cc(OC)ccc1OC`: the inhibition was -0.13%.

In the case of `c1ccc2[nH]c(NCCN3CCOCC3)nc2c1`, the inhibition was -1.88%.

As for `COC(=O)c1ccc(CSc2ccc3nnc(-c4ccccc4)n3n2)o1`, the inhibition was 1.01%.

As for `O=C1C=C(NCCNc2c(F)c(F)c(CO)c(F)c2F)CCC1`, the inhibition was -9.07%.

For `Cc1[nH]n(-c2ccc(Cl)cc2)c(=O)c1/C=N/n1c(C)nc2ccccc2c1=O`, the inhibition was 4.91%.

Regarding `CC(CN1CCOCC1)c1ccccc1` (stereo not drawn), the inhibition was 7.1%.

For the compound `CCc1cccc(C)c1N(C(=O)Cn1c(CO)nc2ccccc21)C(C)COC` (stereo not drawn), the inhibition was 20.8%.

With `O=C(CSCc1ccccc1)N1CCc2ccccc21`, the inhibition is 1.56%.

`CCCC(C(=O)NCc1ccco1)N(C(=O)CNS(=O)(=O)c1ccccc1)C1CCCC1` (stereo not drawn): the inhibition is -1.8%.

`Oc1ccccc1CNc1ncc(Br)cc1Br`: the inhibition is -10.8%.

On to `Cc1ccc(-c2csc(NC(=O)c3cccs3)n2)cc1`, for which the inhibition is -11.7%.

`COc1ccccc1NC(=O)/C=C/C(N)=O`: the inhibition was 4.44%.

As for `Cc1nc(NNC(=O)c2ccccc2)cc(-c2ccccc2)n1`, the inhibition is -2.36%.

For `CC(=O)Nc1ccccc1OC(=O)N1CCOCC1`, the inhibition was -4.74%.

Take `Cc1cccc(C)c1NC(=O)CCCSc1nnc(-c2ccco2)n1-c1ccccc1`: the inhibition is -0.71%.

Regarding `CCOc1ccc(S(=O)(=O)N2CCCCCC2)c2ccccc12`, the inhibition was -9.47%.

In the case of `COc1ccccc1CNS(=O)(=O)c1ccc(C)cc1`, the inhibition was -5.43%.

As to `COc1ccc(CCN(C)CCN2C(=O)c3ccccc3C2=O)cc1OC`, the inhibition was -0.63%.

`COc1ccc(N(CC(=O)NC2CCCCC2)S(=O)(=O)c2c(C)[nH]c(=O)[nH]c2=O)cc1`: the inhibition was 8.86%.

For the compound `Cc1cccc(N2CCN(S(=O)(=O)c3ccc4[nH]c(=O)c(=O)[nH]c4c3)CC2C)c1` (stereo not drawn), the inhibition was -6.46%.

For the compound `CC(C)(C)c1nc2ccccc2c(=O)n1N1C(=O)c2ccccc2C1=O`, the inhibition was 2.66%.

In the case of `COc1cc2c(cc1OC)C(C(C)C)=NC(C)(C)C2`, the inhibition was 2.2%.

Regarding `O=c1c2ccccc2nc2n1C1(CCCCC1)Cc1ccccc1-2`, the inhibition is -5.48%.

`CCCOc1ccc(C2NC(=O)NC(c3ccccc3)=C2C(C)=O)cc1OCC` (stereo not drawn): the inhibition is -6.35%.

Consider `Cc1ccc(C(=O)N2CCN(C3CCCCC3)CC2)s1`, for which the inhibition is -2.79%.

In the case of `O=C(NCc1ccccc1)[C@@H]1CSC2c3ccccc3C(=O)N21` (stereo partly drawn), the inhibition was -6.84%.

As for `O=C(CN1CCN(C(=O)c2ccco2)CC1)Nc1ccc2c(c1)OCO2`, the inhibition was -13.2%.

As for `S=c1nccc(-c2cc(Cl)sc2Cl)[nH]1`, the inhibition is 3.11%.

For `CC(C)(C)Oc1ncc(Br)c(OC(C)(C)C)n1`, the inhibition is -4.12%.

Turning to `COC(=O)c1cccc(N(C(=O)c2ccco2)C(C(=O)NC2CCCC2)c2ccco2)c1` (stereo not drawn), the inhibition is -11.4%.

As for `O=C(NC1CCCCC1)c1ccc(CNc2c(N3CCOCC3)c(=O)c2=O)cc1`, the inhibition was -0.69%.

As for `COCCn1c(=S)[nH]c2cc(C(=O)NCCc3ccc(OC)c(OC)c3)ccc2c1=O`, the inhibition is 1.93%.

For `CCOc1cc(CN2CCN(C(=O)CC(C)C)CC2)ccc1OC`, the inhibition was 0.6%.

In the case of `O=P(c1ccc2c(c1)OCCO2)(N1CCOCC1)N1CCOCC1`, the inhibition is 2.3%.

With `COC(=O)C(C(=O)Nc1cccc(C)n1)C1CCCCCC1` (stereo not drawn), the inhibition is -11.6%.

Regarding `CCOC(=O)CN(Cc1ccc(OC)c(OC)c1)S(=O)(=O)c1ccc(OC)cc1`, the inhibition was 6.28%.

For the compound `COc1ccc2oc(=O)c(C(=O)N3CCCc4ccccc43)cc2c1`, the inhibition was 2.52%.

As for `CCC(=O)NC(Nc1nc2ccc(C)cc2s1)(C(=O)OC)C(F)(F)F` (stereo not drawn), the inhibition is 0.39%.

`CC(=O)Nc1ccc(S(=O)(=O)N2CCN(C3CCCCCCC3)CC2)cc1`: the inhibition was 0.06%.

In the case of `CCN1CC=C2C(C#N)=C(N)C(C#N)(C#N)[C@H](c3ccoc3)[C@H]2C1`, the inhibition was 1.2%.

On to `CCOC(=O)c1ccccc1NS(=O)(=O)c1ccc(OC)cc1`, for which the inhibition was -1.8%.

For `Cc1ccc(OCCCC(=O)Nc2ccc(N3CCOCC3)cc2)cc1`, the inhibition is 3.13%.

For the compound `Cc1ccc(S(=O)(=O)c2c(COC(=O)c3cccc(Cl)c3)c(-c3ccccc3)nn2C)cc1`, the inhibition is 6.1%.

In the case of `CCN(CC)C(=O)CSc1nnc(C2CCCCC2)o1`, the inhibition was 5.02%.

For `CCCNC(=O)NCc1ccc(N2CCCC2=O)cc1`, the inhibition was -4.89%.

`O=C(NCc1ccco1)C1(c2ccc(Cl)cc2)CCCC1`: the inhibition was -4.42%.

In the case of `Cn1nnnc1SCC(=O)N1CCN(C(c2ccccc2)c2ccccc2)CC1`, the inhibition is -3.99%.

Turning to `Cc1ccc(CNC(=O)C2CCCN2C(=O)NCc2ccccc2)cc1` (stereo not drawn), the inhibition was 26.7%.

For `CCOC(=O)c1cc2ccccc2nc1C`, the inhibition was -0.46%.

Regarding `O=c1nc(N2CCOCC2)nc2n1CCO2`, the inhibition was 0.16%.

With `COc1ccc(-c2cc(C)nc3nc(N)nn23)cc1`, the inhibition was -7.55%.

Turning to `CCOC(=O)N1CCN(Cc2nc(N)nc(Nc3ccc(C)cc3)n2)CC1`, the inhibition is 17.1%.

For `O=C(NCCOc1ccccc1)c1ccccc1`, the inhibition was -5.53%.

In the case of `COc1ccc(-n2nc3c(c2NC(=O)Cc2cccc(C)c2)CS(=O)C3)cc1` (stereo not drawn), the inhibition was 4.35%.

In the case of `CCOc1ccc(C(=O)NCCCN2CCCC2=O)cc1`, the inhibition is -9.62%.

`N#C/C(=C(\O)CCl)c1nnc2n1CCCCC2`: the inhibition is -2.88%.
